# SNCA expr inh: Primary qHTS assay for inhibitors of alpha-synuclein gene (SNCA) expression; HEK-293 SNCA-luciferase knock-in, luminescence, 24 h; Potency, µM (doses to about 57.2 µM), for inactives: at the top dose activity change, negative = inhibition, usual class: inhibitors; hit rate 0.17% among 140,000;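 further: plate controls were DMSO cells for no effect and cell-free wells for full effect; nearly all actives have a fitted effect of over 45% in size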
# 3T3 cytotox: Cytotoxic Profiling in NIH 3T3 Cell Line of Diverse Libraries Using Quantitative High-Throughput Screening; NIH 3T3 viability, CellTiter-Glo ATP luminescence, 48-72 h; Potency, µM (top dose mostly 96.7 µM), for inactives: top-dose activity change, negative = cytotoxicity, actives largely listed as inhibitors; hit rate 4.3% among 94,000; further: nearly all actives have a fitted effect of over 55% in size
#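 ATP-dependent luminescence (CellTiter-Glo) served as the viability signal for NIH 3T3 cells treated with compound for 48 or 72 hr at 37 °C.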
# HEK293 viab: GF-AFC viability counterscreen for inhibitors of alpha-synuclein gene (SNCA) expression; HEK-293-SNCA-luc viability, GF-AFC fluorescence, 24 h; Potency, µM (top dose mostly 57.1 µM), without a hit: at the highest dose activity change, negative = cytotoxicity, most hits filed as cytotoxic; hit rate 0.12% among 150,000; AID 1671193, 2021;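 further: 0% = DMSO-treated cells and -100% = medium-only wells without cells; nearly all actives have a fitted effect of over 30% in size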
#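 HEK-293-SNCA-luc cells (1500/well) plated 24 h, then exposed 24 h to a dilution series; GF-AFC added 30 min at 37C, fluorescence 405/540 nm; normalised to medium-only and DMSO wells, Hill fit.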
# hNpr1 antagonist: Natriuretic polypeptide receptor (hNpr1) antagonism - Primary qHTS; Potency, µM (doses to about 46.3 µM), for the others: at the top dose activity change, negative = inhibition, usual class: inhibitors; HEK293 hNpr1 GloSensor cGMP, ANP-stimulated luminescence; hit rate 1.6% among 76,000; calls by dose curve; further: nearly all actives have a fitted effect of over 60% in size
#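 Compound pre-incubated 30 min at room temperature on GloSensor-loaded HEK293 cells stably carrying hNpr1 and the pGS-40F cGMP biosensor. Stimulation uses hNppA at 0.1 nM final; luminescence is taken at baseline and 20 min post-agonist.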
# HEK cytotox: Cytotoxic Profiling in HEK 293 Cell Line of Diverse Libraries Using Quantitative High-Throughput Screening; HEK 293 viability, ATP luminescence (CellTiter-Glo), 48-72 h; Potency, µM (series often up to 115 µM), inactives show at the highest dose activity change, negative = cytotoxicity, hits mostly inhibitors; hit rate 6.6% among 94,000; further: nearly all actives have a fitted effect of over 60% in size
#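 Read-out: CellTiter-Glo ATP luminescence. Cells: HEK 293, 250 cells/well. Exposure: 48 or 72 hr, 37 degree Celsius.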
# Luciferase inh: Firefly luciferase inhibition profiling of diverse chemical library using quantitative high-throughput screening. hit rate 2.5% among 76,000. purified P. pyralis luciferase, luminescence, biochemical. Potency, µM (doses to about 115 µM), hits mostly inhibitors. Luciferin 4-monooxygenase (Photinus pyralis), P08659. AID 1347043, 2019; further: nearly all actives have a fitted effect of over 65% in size
# Target sequence (P08659 whole entry, looked up): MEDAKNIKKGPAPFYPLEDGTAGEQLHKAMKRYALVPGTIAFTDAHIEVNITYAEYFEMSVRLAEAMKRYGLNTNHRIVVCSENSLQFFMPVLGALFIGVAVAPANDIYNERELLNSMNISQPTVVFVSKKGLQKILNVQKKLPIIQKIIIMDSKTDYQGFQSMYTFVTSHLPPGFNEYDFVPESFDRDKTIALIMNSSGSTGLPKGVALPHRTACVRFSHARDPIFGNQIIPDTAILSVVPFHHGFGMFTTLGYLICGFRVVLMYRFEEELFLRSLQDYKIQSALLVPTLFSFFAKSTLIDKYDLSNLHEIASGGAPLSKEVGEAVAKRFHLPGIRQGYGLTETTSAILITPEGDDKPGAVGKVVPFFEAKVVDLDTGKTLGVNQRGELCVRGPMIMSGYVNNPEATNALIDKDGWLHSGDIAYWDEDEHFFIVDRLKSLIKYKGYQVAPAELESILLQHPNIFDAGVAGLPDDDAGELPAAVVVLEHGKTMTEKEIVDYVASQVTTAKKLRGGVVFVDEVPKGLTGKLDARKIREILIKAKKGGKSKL
#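 Luminescence read by CCD imager after adding enzyme (10nM final) to wells holding compound, titrated in qHTS. Substrates 10uM each D-luciferin and ATP; buffer 50mM Tris acetate pH 7.5, 10mM Mg acetate, Tween-20, BSA.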
# * hit, by the source's call; i = inactive; ? = inconclusive; / = no result shown; ! = repeats disagree; [ ] = dose if it differs, or a comment. This is a sample that favours compounds with a hit; in the whole collection about 7.4% have one here. Unless noted, the call rests on the fitted dose curve; in most records, active means well fitted curve in the direction sought with a large enough effect; inconclusive means small, poorly fitted or top-dose-only effect, or another doubt; inactive means no such curve, though single readings can be large; an effect the other way counts as inactive or inconclusive. Unless noted, on the % scale 0 is the no-effect control and ±100 the full control effect; potency means the concentration at half of the fitted maximal effect.
SMILES,SNCA expr inh,3T3 cytotox,HEK293 viab,hNpr1 antagonist,HEK cytotox,Luciferase inh
Cc1nc(-c2cccs2)cc([C@H]2CN3CC[C@H]2C[C@@H]3CNC(=O)c2ccco2)n1,?,?,-1%[87.6 µM],-11%[70.6 µM],?,i
OCC1CN(C2CCC2)CC12CCN(Cc1cccnc1)CC2 (stereo unspecified),1%,-5%,-2%[12.5 µM],-2%,-7%,i
C=C[C@H]1CN2CC[C@H]1C[C@@H]2CNS(=O)(=O)c1ccc(OC)cc1,?,1%[174 µM],3%[87.6 µM],5%[70.6 µM],-7%[172 µM],i
Cn1nc(-c2ccco2)cc1[C@H]1CN2CC[C@H]1C[C@@H]2CNC(=O)c1cccs1,?,-11%[174 µM],-2%[87.6 µM],-1%[70.6 µM],-8%[172 µM],i
Cc1ccc(C(=O)N2CCC3(CC2)c2nccn2-c2ccccc2CN3CC(C)C)cc1F,?,35µM*,-19%,-20%,35µM*,i
CCOC(=O)[C@H]1CN(C(=O)/C=C/c2ccccc2)[C@]2(C)C(=O)N(CC3CC3)c3ccccc3[C@H]12,3%[25.6 µM],?,-8%[23.9 µM],/,28µM*,/
CC(C)NC(=O)NC[C@H]1C[C@@H]2CCN1C[C@@H]2CN(C)c1ccccc1,-1%[87.6 µM],-19%[174 µM],3%[87.6 µM],5%[70.6 µM],?,i
COc1ccc2c(c1)C1(CCN(C(=O)Nc3cccc(C)c3)C1)C(=O)N2C (stereo unspecified),27%,-7%,7%,-8%,-16%,i
CC(=O)c1ccc(NC(=O)NC[C@H]2C[C@@H]3CCN2C[C@@H]3c2cc(-c3ccco3)nc(C)n2)cc1,5%,?,-4%,6%,79µM*,i
O=C(CCc1nc2ccccc2[nH]1)N1[C@H]2CC[C@@H]1c1cnc(-c3ccc(F)cc3)nc1C2,-27%,-13%,-3%,-2%,-28%,i
COc1cc2c(cc1OCc1ccccc1)NC(=O)C21CCN(c2nc(C)cnc2C)CC1,-27%,?,-28%,-23%,35µM*,i
CC[C@H]1CN2CC[C@H]1C[C@@H]2CNC(=O)Nc1ccccc1,-18%[87.6 µM],1%[230 µM],2%[87.6 µM],3%[70.6 µM],i,i
COc1ccc2c(C)c(C(=O)N3CCC(C#N)(c4ccccc4)CC3)oc2c1,0%,?,0%,-18%,?,i
COc1cc2c(cc1OCC1CC1)NC(=O)C21CCN(C(=O)c2ccccc2)CC1,1%[87.6 µM],?,2%[87.6 µM],4%[70.6 µM],?,i
Cn1nc(-c2ccc3ccccc3c2)cc1[C@H]1CN2CC[C@H]1C[C@@H]2CNC(=O)NCc1ccccc1,?,18µM*,?,-12%,?,i
COc1cc2c(cc1OCc1ccccc1)NC(=O)C21CCN(Cc2ccccn2)CC1,52%[87.6 µM],89µM*,-16%[87.6 µM],5%[70.6 µM],79µM*,i
COc1cc2c(cc1OCc1ccncc1)NC(=O)C21CCN(C(=O)c2cccnc2)CC1,18%,35µM*,-4%,1%,4%,i
COc1cc2c(cc1OCC1CCCC1)N([S+](=O)([O-])c1cccc(C(F)(F)F)c1)CC21CCN(CC(=O)O)CC1,-16%,40µM*,-13%,2%,45µM*,i
CC(=O)c1ccc(NC(=O)NC[C@H]2C[C@@H]3CCN2C[C@@H]3c2cc(-c3cccs3)nc(C)n2)cc1,20%,?,4%,-2%,89µM*,i
COc1ccc(CNC[C@H]2C[C@@H]3CCN2C[C@@H]3c2cc(C3CCCCC3)nn2C)cc1,?,28µM*,-26%[87.6 µM],3%[70.6 µM],32µM*,i
COc1cccc(-c2cnc3[nH]cc(CC(=O)N4CCN(C)CC4)c3c2)c1,-3%[87.6 µM],?,1%[87.6 µM],-19%[70.6 µM],?,20µM*
COc1ccc(-c2cnc3[nH]cc(CC(=O)N4CCN(C)CC4)c3c2)cc1OC,7%[87.6 µM],?,6%[87.6 µM],5%[70.6 µM],-22%[172 µM],i
O=C1NCCCCCN[C@H]2CCC[C@@H]12,0%,-13%,1%,0%,?,i
C/C=C1/CN2CC[C@]34C(=Nc5ccc(OC)cc53)C2C[C@@H]1C4(CO)C(=O)OC (stereo partly specified),/,/,-7%,/,/,/
COc1cc2c(cc1OC1CCCC1)NC(=O)C21CCN(Cc2nccn2C)CC1,-5%[87.6 µM],-14%[138 µM],-12%[87.6 µM],6%[70.6 µM],?,i
SMILES,SNCA expr inh,3T3 cytotox,HEK293 viab,hNpr1 antagonist,HEK cytotox,Luciferase inh
COc1ccc(-c2cc([C@H]3CN4CC[C@H]3C[C@@H]4CNC(=O)NCc3ccccc3)n(C)n2)cc1,2%,?,4%,-3%,?,i
COc1cc2c(cc1OC1CCCC1)NC(=O)C21CCN(c2cnccn2)CC1,?,?,-3%[87.6 µM],-16%[70.6 µM],89µM*,i
CNCc1cccnc1,-15%[87.6 µM],i,-3%[87.6 µM],/,3%[230 µM],/
COc1cc2c(cc1OC1CCCC1)NC(=O)C21CCN(c2ncc(F)cn2)CC1,-13%[87.6 µM],89µM*,-9%[87.6 µM],-5%[70.6 µM],89µM*,i
COc1cc2c(cc1OC1CCCC1)NC(=O)C21CCN(c2ncccn2)CC1,11%[87.6 µM],?,-15%[87.6 µM],0%[70.6 µM],100µM*,i
COc1cc2c(cc1Oc1ccccc1)NC(=O)C21CCN(Cc2cccnc2)CC1,-30%[87.6 µM],?,-19%[87.6 µM],-22%[70.6 µM],89µM*,i
O=C(Nc1ccc2c(c1)OCCO2)c1cccn(Cc2cccc([N+](=O)[O-])c2)c1=O,8%,/,10%,/,/,/
Cc1ncc2c(n1)C[C@@H]1CC[C@H]2N1C(=O)Nc1ccc2c(c1)OCCO2,62%,4%,2%,5%,i,32µM*
COC1CC(O[C@H]2CC[C@]3(C=O)C4CC[C@]5(C)[C@@H](C6=CC(=O)OC6)CC[C@]5(O)[C@@H]4CC[C@@H]3C2)OC(C)C1O[C@@H]1O[C@H](CO)[C@@H](O[C@@H]2O[C@H](CO)[C@@H](O)[C@H](O)[C@H]2O)[C@H](O)[C@H]1O (stereo partly specified),/,/,5.7µM*,/,/,/
CC1=CC2/C=C(\C)CCCC(O)/C=C/C(=O)OC23C(=O)NC(CC(C)C)C3C1C (stereo unspecified),/,/,-23%,/,/,/
O=C(NC[C@H]1C[C@@H]2CCN1C[C@@H]2CN1CCCCC1)Nc1ccccc1,16%[87.6 µM],0%[174 µM],-9%[87.6 µM],4%[70.6 µM],3%[172 µM],i
COC[C@H]1CCCN1C[C@H]1CN2CC[C@H]1C[C@@H]2CNC(=O)c1ccc(N(C)C)cc1,-2%[87.6 µM],71µM*,-21%[87.6 µM],0%[70.6 µM],?,i
